The source of these data is PubChem BioAssay (NCI).

The panel holds about 83,000 compounds, 20% with a hit somewhere; the sample as a whole holds those more often.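 Negative percent growth values reflect cell death: -40 means 40% of the cells present at the start died, and -100 means all died.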 Active and inactive are the calls of the source. How the source made its calls: active means growth percent below 10; inactive means the rest.

In the test the test system is HOP-62 NSCLC. Kind of test: NCI-60 one-dose screen, 48 h (100 = growth as untreated, 0 = no growth, -100 = all killed). To be noted: 10 µM unless noted.
On to `C[C@@H]1CC[C@@H]2[C@@H]1[C@H](OC(=O)c1ccc3ccccc3c1)[C@]1(C3CCCCC3)C[C@@H](OC(=O)CO)[C@@]2(C)O1`, for which the growth is 68% (inactive).
Next, `CN(C)c1ccc(C#Cc2c(F)cccc2Cl)cc1`: 71.8% (inactive); `CCCN1CCN(c2ccc3nc(-c4ccc5nc(-c6cc(OC)c(OC)c(OC)c6)[nH]c5c4)[nH]c3c2)CC1`: 84.3% (inactive).
In the case of `O=C(NCCOCCOCCOCCNC(=O)c1cc2c(o1)C(=O)c1ccccc1C2=O)NC12CC3CC(CC(C3)C1)C2`, the growth was -58% (active).
For `COc1cc2c(cc1OC)-c1ccc3cc4c(cc3c1N(CCN(C)C)C2)OCO4`, the growth is -21.6% (active).
The value for `O=C(NC(=S)Nc1ccc(-c2nc3ccccc3[nH]2)cc1)c1ccc2ccccc2c1` was 8.8% (active).
Regarding `CC[C@@H](C[C@H](CCO)c1ccccc1)c1cc2ccccc2o1`, the growth was 84.4% (inactive).
On to `NC(N)=N/N=C/c1ccc(Br)cc1`, for which the growth was 10.2% (inactive).
Next, `CN(C)CCOC(=O)Nc1ccc(Cl)cc1`: 88.4% (inactive); `O=C(/C=C/C12c3ccccc3C(c3ccccc31)C1C(=O)N(c3ccc(Cl)cc3)C(=O)C12)c1ccccn1` (stereo not given): 5.06% (active).
Next, `OC(c1cccc(OCc2ccccc2)c1)c1nnc(-c2ccccc2)o1` (stereo not given): 107% (inactive); `O=C1N(c2ccccc2)C(=S)N[C@]12[C@H](c1ccccc1)C1CCCN1[C@]21C(=O)NC2C=CC(Cl)=C[C@H]21` (stereo not given in full): 91.5% (inactive).
The value for `COC(=O)/C(=C\c1ccc(OC)cc1)C(=O)N1c2ccccc2Sc2ccccc21` was 64% (inactive); that for `Cc1ccc(S(=O)(=O)Nc2sccc2-c2nc(-c3ccccc3)no2)cc1` was 77.8% (inactive); that for `CCNCCNc1cc(-c2ccc(C(F)(F)F)cc2)c(C#N)c2nc3cc(Cl)c(Cl)cc3n12` was -82.4% (active).
Take `COc1ccc(/C=C(\C#N)n2nnc3ccccc32)cc1`: the growth was 26.2% (inactive).
As to `CC(C)n1nc(C#Cc2cccc3cc(-c4cccc(C(F)(F)F)c4)ncc23)c2c(N)ncnc21`, the growth was 59.7% (inactive).
Consider `COC(=O)CNC(=O)C(=O)c1c(O)c(O)c(C(C)C)c2cc(C)c(-c3c(C)cc4c(C(C)C)c(O)c(O)c(C(=O)C(=O)NCC(=O)OC)c4c3O)c(O)c12`, for which the growth was 18.5% (inactive).
In the case of `NC(=O)c1c(NC(=O)c2ccc(C(F)(F)F)cc2Cl)sc2c1CCC(=O)C2`, the growth is 1.14% (active).
Next, `C[C@@H](C[C@H](CCOCc1cccnc1)c1ccccc1)c1cc2ccccc2o1`: 81.8% (inactive).
Turning to `CCn1c(Sc2nnc(Nc3ccccc3)s2)nc2c1c(=O)n(C)c(=O)n2C`, the growth was 93.5% (inactive).
As for `Cc1cc(Cl)nc(N(CCCNc2ccnc3cc(Cl)ccc23)Cc2ccccn2)n1`, the growth was 64% (inactive).
On to `OC(CBr)c1ccnc2ccccc12` (stereo not given), for which the growth is 99.1% (inactive).
Next, `COc1cc(C2C=C(c3cccc(NC(C)=O)c3)Nc3ncnn32)cc(OC)c1OC` (stereo not given): 62.6% (inactive); `CCCCOC(=O)c1ccc(NC(=O)C(C)N2CCOCC2)cc1` (stereo not given): 99.5% (inactive).
